Assay results reported in PubChem BioAssay (EPA / NIEHS).
The source made the active and inactive calls. How the source made its calls: active means hit-call score of the fitted dose curve at least 0.9, where 1 is the maximum; inactive means score below 0.9.

Tests used:
Conditions in all cases: mRNA level, 48 h; actives raise or lower the signal
[1] = read-out: CFLAR gene, CFLAR (gene 8837); assay: LTEA_HepaRG_CFLAR: Life Technologies and Expression Analysis (LTEA) Assay for CFLAR gene using HepaRG (AID 2283455)
Method in brief: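 Differentiated HepaRG cells in serum-free induction medium were exposed 48 h in duplicate to eight half-log concentrations up to 100 uM in 0.5% DMSO; mRNA measured by TaqMan qRT-PCR, normalized to ACTB, GAPDH, POLR2A; bidirectional fitting versus DMSO.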

[2] = read-out: Forkhead box O1 (FOXO1), FOXO1 (gene 2308); assay: LTEA_HepaRG_FOXO1: Life Technologies and Expression Analysis (LTEA) Assay for Forkhead box O1 (FOXO1) using HepaRG (AID 2283456)
Method in brief: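 Differentiated HepaRG cells, in serum-free induction medium with 0.5% DMSO, exposed 48 h in duplicate to 8-point half-log series from 100 uM. FOXO1 mRNA measured by TaqMan qRT-PCR, normalized to ACTB, GAPDH, POLR2A; bidirectional fit versus DMSO.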

[3] = read-out: growth arrest and DNA damage 45 (GADD45A), GADD45A (gene 1647); assay: LTEA_HepaRG_GADD45A: Life Technologies and Expression Analysis (LTEA) Assay for growth arrest and DNA damage 45 (GADD45A) using HepaRG (AID 2283458)
Method in brief: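 Differentiated HepaRG cells exposed 48 h in serum-free induction medium to 8 concentrations, top 100 uM in half-log steps, 0.5% DMSO. GADD45A mRNA quantified by qRT-PCR, normalized to ACTB, GAPDH and POLR2A; bidirectional fit versus DMSO.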

[4] = read-out: ABC Transporter (ABCB1), ABCB1 (gene 5243); assay: LTEA_HepaRG_ABCB1: Life Technologies and Expression Analysis (LTEA) Assay for ABC Transporter (ABCB1) using HepaRG (AID 2283460)
Method in brief: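 HepaRG cells exposed in duplicate for 48 h in serum-free induction medium to eight half-log concentrations up to 100 uM in 0.5% DMSO. ABCB1 mRNA quantified by qRT-PCR, normalised to ACTB, GAPDH and POLR2A; fitted bidirectionally versus DMSO.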

[5] = read-out: growth arrest and DNA damage 45 (GADD45B), GADD45B (gene 4616); assay: LTEA_HepaRG_GADD45B: Life Technologies and Expression Analysis (LTEA) Assay for growth arrest and DNA damage 45 (GADD45B) using HepaRG (AID 2283461)
Method in brief: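 qRT-PCR read-out (Fluidigm TaqMan, housekeeping-normalized) of mRNA change in human HepaRG cells after 48 h chemical exposure; 8-point curve, top 100 uM, half-log steps, 0.5% DMSO vehicle; gain or loss fitted relative to DMSO baseline.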

[6] = read-out: ABC Transporter (ABCC3), ABCC3 (gene 8714); assay: LTEA_HepaRG_ABCC3: Life Technologies and Expression Analysis (LTEA) Assay for ABC Transporter (ABCC3) using HepaRG (AID 2283462)
Method in brief: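 qRT-PCR read-out of ABCC3 transcript, normalized to three housekeeping genes (ACTB, GAPDH, POLR2A), after 48 h chemical exposure of human HepaRG cells. Eight half-log concentrations, highest 100 uM, in 0.5% DMSO; gain or loss fitted relative to DMSO baseline.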

[7] = read-out: ABC Transporter (ABCB11), ABCB11 (gene 8647); assay: LTEA_HepaRG_ABCB11: Life Technologies and Expression Analysis (LTEA) Assay for ABC Transporter (ABCB11) using HepaRG (AID 2283463)
Method in brief: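 Differentiated human HepaRG cells in serum-free induction medium, dosed in duplicate for 48 h. Eight-point half-log series from 100 uM in 0.5% DMSO; ABCB11 mRNA by qRT-PCR, normalized to ACTB, GAPDH, POLR2A, fitted bidirectionally versus DMSO.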

[8] = read-out: ABC Transporter (ABCC2), ABCC2 (gene 1244); assay: LTEA_HepaRG_ABCC2: Life Technologies and Expression Analysis (LTEA) Assay for ABC Transporter (ABCC2) using HepaRG (AID 2283464)
Method in brief: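 qRT-PCR (TaqMan, Fluidigm array) read-out of ABCC2 mRNA, normalized to three housekeeping genes. Differentiated HepaRG cells were treated 48 h in serum-free induction medium with 8-point half-log series from 100 uM in 0.5% DMSO; curves fitted bidirectionally relative to DMSO.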

[9] = read-out: Broad substrate specificity ATP-binding cassette transporter ABCG2 (Homo sapiens) (UniProt Q9UNQ0); assay: LTEA_HepaRG_ABCG2: Life Technologies and Expression Analysis (LTEA) Assay for ABC Transporter (ABCG2) using HepaRG (AID 2283465)
Method in brief: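 Differentiated HepaRG cells were exposed for 48 h in serum-free induction medium to 8 half-log concentrations, top 100 uM, in 0.5% DMSO. ABCG2 mRNA was measured by qRT-PCR, normalized to ACTB, GAPDH and POLR2A, with bidirectional fitting versus DMSO.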

[10] = read-out: ATP-citrate lyase (ACLY), ACLY (gene 47); assay: LTEA_HepaRG_ACLY: Life Technologies and Expression Analysis (LTEA) Assay for ATP-citrate lyase (ACLY) using HepaRG (AID 2283466)
Method in brief: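 Differentiated HepaRG cells exposed 48 h in serum-free induction medium to eight half-log concentrations up to 100 uM in 0.5% DMSO, duplicates. Transcript measured by Fluidigm TaqMan qRT-PCR, normalized to ACTB, GAPDH, POLR2A; bidirectional fit versus DMSO.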

[11] = read-out: Peroxisomal acyl-coenzyme A oxidase 1 (ACOX1) gene, ACOX1 (gene 51); assay: LTEA_HepaRG_ACOX1: Life Technologies and Expression Analysis (LTEA) Assay for Peroxisomal acyl-coenzyme A oxidase 1 (ACOX1) gene using HepaRG (AID 2283467)
Method in brief: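 HepaRG cells, plated 48 h then switched to serum-free induction medium, were exposed in duplicate for 48 h to 8-point half-log concentrations up to 100 uM in 0.5% DMSO. ACOX1 mRNA was measured by qRT-PCR, normalized to ACTB/GAPDH/POLR2A, and fitted bidirectionally versus DMSO.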

[12] = read-out: Alkaline Phosphatase, Placental (ALPP) gene, ALPP (gene 250); assay: LTEA_HepaRG_ALPP: Life Technologies and Expression Analysis (LTEA) Assay for Alkaline Phosphatase, Placental (ALPP) gene using HepaRG (AID 2283468)
Method in brief: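 qRT-PCR readout of ALPP mRNA (Fluidigm TaqMan), normalized to ACTB/GAPDH/POLR2A, after 48 h chemical exposure of HepaRG cells; 8-point half-log series, top 100 uM, 0.5% DMSO vehicle. Bidirectional curve fit versus DMSO baseline.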

[13] = read-out: Bcl-2 (BAX) gene, BAX (gene 581); assay: LTEA_HepaRG_BAX: Life Technologies and Expression Analysis (LTEA) Assay for Bcl-2 (BAX) gene using HepaRG (AID 2283470)
Method in brief: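 Differentiated HepaRG cells exposed 48 h in serum-free induction medium, eight half-log concentrations from 100 uM, in duplicate, 0.5% DMSO vehicle. BAX mRNA by TaqMan qRT-PCR, normalised to ACTB, GAPDH and POLR2A.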

[14] = read-out: adenosine kinase (ADK) gene, ADK (gene 132); assay: LTEA_HepaRG_ADK: Life Technologies and Expression Analysis (LTEA) Assay for adenosine kinase (ADK) gene using HepaRG (AID 2283471)
Method in brief: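 HepaRG (human liver), 48 h chemical exposure, 8-pt half-log series, top 100 uM, 0.5% DMSO vehicle. Readout: ADK mRNA by qRT-PCR vs housekeeping genes; bidirectional curve fit relative to DMSO baseline.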

[15] = read-out: Alpha-fetoprotein (AFP) gene, AFP (gene 174); assay: LTEA_HepaRG_AFP: Life Technologies and Expression Analysis (LTEA) Assay for Alpha-fetoprotein (AFP) gene using HepaRG (AID 2283472)
Method in brief: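 Differentiated human HepaRG cells exposed 48 h in serum-free induction medium, 8-point half-log series from 100 uM in 0.5% DMSO, duplicate. AFP mRNA by qRT-PCR, normalized to ACTB, GAPDH, POLR2A; bidirectional fit vs DMSO.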

[16] = read-out: Apolipoprotein A-V (APOA5) gene, APOA5 (gene 116519); assay: LTEA_HepaRG_APOA5: Life Technologies and Expression Analysis (LTEA) Assay for Apolipoprotein A-V (APOA5) gene using HepaRG (AID 2283474)
Method in brief: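 HepaRG, 48 h chemical exposure in serum-free induction medium, 8-pt half-log series (top 100 uM), 0.5% DMSO vehicle, duplicates. Readout: APOA5 mRNA by qRT-PCR, housekeeping-normalized; bidirectional fit vs DMSO baseline.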

BCL2L11 (gene 10018) = assay: LTEA_HepaRG_BCL2L11: Life Technologies and Expression Analysis (LTEA) Assay for Bcl-2 (BCL2L11) gene using HepaRG (AID 2283473)
Method in brief: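 HepaRG, 48 h exposure, 8-pt half-log series from 100 uM in 0.5% DMSO, duplicates; qRT-PCR (Fluidigm TaqMan) for BCL2L11, housekeeping-normalized; bidirectional curve fit relative to DMSO baseline.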

[17] = read-out: Bcl-2 (BAD) gene, BAD (gene 572); assay: LTEA_HepaRG_BAD: Life Technologies and Expression Analysis (LTEA) Assay for Bcl-2 (BAD) gene using HepaRG (AID 2283469)
Method in brief: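 Differentiated HepaRG cells were exposed in duplicate in 0.5% DMSO for 48 h to eight-point half-log concentrations up to 100 uM. BAD mRNA was measured by Fluidigm TaqMan qRT-PCR, normalized to ACTB, GAPDH and POLR2A, and fitted bidirectionally against DMSO.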

Measured: AC50

Broad substrate specificity ATP-binding cassette transporter ABCG2 (Homo sapiens), sequence (Q9UNQ0 whole entry, looked up): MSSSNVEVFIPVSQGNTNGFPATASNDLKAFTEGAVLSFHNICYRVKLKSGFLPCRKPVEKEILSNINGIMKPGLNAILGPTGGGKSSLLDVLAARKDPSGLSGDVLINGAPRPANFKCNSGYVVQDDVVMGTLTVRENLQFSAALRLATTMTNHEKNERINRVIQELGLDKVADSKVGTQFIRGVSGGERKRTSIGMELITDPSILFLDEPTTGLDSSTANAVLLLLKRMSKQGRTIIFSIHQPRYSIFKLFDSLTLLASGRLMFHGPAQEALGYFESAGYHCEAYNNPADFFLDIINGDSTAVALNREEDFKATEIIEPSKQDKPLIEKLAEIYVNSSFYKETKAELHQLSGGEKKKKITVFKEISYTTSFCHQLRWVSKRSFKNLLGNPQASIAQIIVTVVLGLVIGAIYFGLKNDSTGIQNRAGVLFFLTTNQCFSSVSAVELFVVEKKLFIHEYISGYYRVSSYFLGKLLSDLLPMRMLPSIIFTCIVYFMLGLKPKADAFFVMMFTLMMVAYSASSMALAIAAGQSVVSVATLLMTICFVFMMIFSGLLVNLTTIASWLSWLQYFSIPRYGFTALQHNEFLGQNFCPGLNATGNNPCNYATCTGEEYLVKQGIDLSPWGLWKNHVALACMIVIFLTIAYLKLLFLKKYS

CCN(C(=O)c1cc(C)cc(OC[C@H](C)Nc2ccncc2)c1)C(C)C
active: [3] 232 nM | [6] 33.8 µM | [7] 25.1 µM | [10] 33.8 µM | [11] 20.1 µM | [12] 6.7 µM | [15] 23.7 µM | [16] 55 µM
inactive: [1] | [2] | [4] | [5] | [8] | [9] | [13] | [14]

Nc1ccc(Nc2ccccc2)cc1
active: [5] 63.2 µM | [7] 69.2 µM | [12] 50 µM | [15] 75.9 µM
inactive: [1] | [2] | [3] | [4] | [6] | [8] | [9] | [10] | [13] | [14] | BCL2L11 (gene 10018) | [16]

CCCN(C1CCN(C(=O)C2CCNCC2)CC1)[C@@H]1CCc2ccc(OC)cc2C1
active: [1] 50 µM | [2] 50 µM | [4] 15.2 µM | [6] 42.9 µM | [7] 70 µM | [8] 76 µM | [9] 35.5 µM | [12] 50 µM | [15] 76.2 µM | [16] 77.4 µM
inactive: [3] | [5] | [10] | [13] | [14] | BCL2L11 (gene 10018)

CC(=O)OC[C@H]1O[C@@](COC(C)=O)(O[C@H]2O[C@H](COC(C)=O)[C@@H](OC(C)=O)[C@H](OC(C)=O)[C@H]2OC(C)=O)[C@@H](OC(C)=O)[C@@H]1OC(C)=O
inactive: [1] | [2] | [3] | [4] | [5] | [6] | [7] | [8] | [9] | [10] | [12] | [17] | [13] | [14] | [15] | [16]

O=c1n(CC2CO2)c(=O)n(CC2CO2)c(=O)n1CC1CO1 (stereo not drawn)
inactive: [1] | [2] | [3] | [4] | [6] | [8] | [9] | [10] | [12] | [14] | [15] | [16]
active: [5] 79.1 µM | [7] 88 µM | [13] 83.4 µM

COC(=O)CC(=O)OC
inactive: [1] | [2] | [3] | [4] | [5] | [6] | [7] | [8] | [9] | [10] | [12] | [17] | [13] | [14] | BCL2L11 (gene 10018) | [16]
active: [15] 50 µM

NC(=O)NO
inactive: [1] | [2] | [3] | [4] | [5] | [6] | [7] | [8] | [9] | [10] | [12] | [13] | [14] | [15] | BCL2L11 (gene 10018) | [16]

CC(C)CCCCCCCOC(=O)CCCCC(=O)OCCCCCCCC(C)C
inactive: [1] | [2] | [3] | [4] | [5] | [6] | [7] | [8] | [9] | [10] | [11] | [12] | [13] | [14] | [15] | [16]
